Screens deposited in PubChem by Broad Institute.
These entries were drawn from the full list.
aSyn 5UTR act: Activators working through SNCA 5'UTR binding (MLPCN); alpha-synuclein 5'UTR reporter, activators screen; activity score, % (tested at 7.5 µM), hits read low; 300,000 compounds, 7.1% hits; AID 1814; in the data active = activity score below about -60%
Starred values were filed as active, the others as inactive.

SMILES	aSyn 5UTR act
O=C(O)c1cc(N/N=C/c2c(O)ccc3ccccc23)ccc1Cl	-66*
Cc1ccc(/C(N)=N/OC(=O)CCC2CCCC2)cc1	-85*
CCN(CC)CCn1c(=N)n(CC(=O)c2ccc(C)cc2)c2ccccc21	-125*
COc1cc(/C=C(\C#N)C(=O)Nc2cccc(C(=O)O)c2)ccc1OCc1ccc(F)cc1	-90*
CC(On1c(-c2ccccc2)nc2ccc(Cl)cc21)C(=O)O (stereo unspecified)	-62*
CCC(=O)Nc1ccc(-c2cc3ccccc3oc2=O)cc1	54
Cc1c(CC(=O)N[C@H](C(=O)O)C(C)C)c(=O)oc2cc3c(cc12)CCC(C)(C)O3	-110*
COc1ccc(OC)c(Nc2nc(-c3sc(NC(=O)c4ccccc4)nc3C)cs2)c1	-244*
CC(=O)N1CCc2cc(N=NC3=C(O)CC(C)(C)CC3=O)ccc21	-95*
Cc1oc2cc3c(C(=O)N4CCCCC4)c(C)oc3cc2c1C(=O)N1CCCCC1	-162*
COc1ccc(NC(=O)c2sccc2C)c([N+](=O)[O-])c1	-184*
COc1ccc(-n2nc(C(=O)NCC(=O)N3CCN(c4ccccc4F)CC3)c3ccccc3c2=O)cc1	-120*
COc1ccc(Oc2ncnc3sccc23)cc1	-95*
CC(=O)N1N=C(c2ccc(C)cc2)CC1c1ccco1 (stereo unspecified)	-98*
O=C(CSc1nnc(-c2ccco2)n1Cc1ccccc1)c1ccccc1	-104*
O=C(/C=C/Nc1ccc(F)c(F)c1)c1ccc(Br)cc1	-192*
Cc1nc(N2CCN(C(=O)c3ccco3)CC2)nc2c1C(=O)CCC2	-121*
Oc1[nH]c2c(Cl)cc(Cl)cc2c1N=NC(=S)NCC1CCCO1 (stereo unspecified)	79
S=C(NCCc1ccc(Cl)cc1)NC1CCCCC1	-111*
C/C(=N\NC(=O)c1cc2ccccc2cc1O)c1ccccn1	88
CCc1ccc(C(=O)NC(=S)Nc2ccc3c(c2)OCCO3)cc1	-128*
O=C(CNC(=O)c1ccco1)Nc1ccc(Br)cc1	-142*
CC1=[N+](CC(=O)c2ccccc2)CCn2cccc21	-110*
Oc1ccc(N=Nc2ccccc2)cc1	-145*
O=C(Nc1ccccc1O)c1ccc(NC(=O)C2CC2)cc1	-805*
SMILES	aSyn 5UTR act
c1ccc(C(Cc2nc(-c3ccccn3)no2)c2ccccc2)cc1	-132*
Cc1ccc(Nc2ccc(C(=O)O)cc2N)cc1	-107*
Cc1cc(NC(c2cccnc2)c2ccc3cccnc3c2O)no1 (stereo unspecified)	77
COc1ccc(-c2csc(NC(=O)c3ccccc3NS(=O)(=O)c3ccc(F)c(F)c3)n2)cc1	74
O=C(NNC(=O)c1cccs1)c1ccc2ccccc2c1	-71*
CCNc1nc(N)c(C(=O)c2ccc(Cl)s2)s1	-188*
COC(=O)c1ccc(NC(=O)c2cccc(OC)c2)cc1	-255*
Clc1ccc(-c2nnc(NC3=NCCCCC3)o2)cc1	75
COc1ccc2[nH]c3c(=O)n(CCc4ccccc4)cnc3c2c1	-76*
COC(=O)c1ccc(N=NN2CCCCC2)cc1	-102*
CC(NC(=O)c1noc2c1CCCCC2)c1ccccc1 (stereo unspecified)	-78*
Clc1cc(Cl)c2nc(N3CCCCC3)sc2c1	-152*
CCn1c(SCC(=O)Nc2ccc(C)cc2)nc(O)cc1=O	-71*
COc1ccc(NC(=O)c2coc(C)c2)cc1	-115*
COCCCNC(=O)c1ccc(N2CCCC2)c(NS(=O)(=O)c2ccc(C)cc2)c1	-73*
Cc1ccc(NC(=O)c2c(C(F)(F)F)nn(C)c2SCc2cccc(C(F)(F)F)c2)cc1C	-102*
O=C(NCCn1ccc2ccccc21)c1ccc2c(c1)OCO2	-108*
CCOC(=O)c1sc(-c2ccc(OC)cc2)cc1NC(C)=O	-73*
COc1cccc(CCNC(=O)c2ccc(C#N)cc2)c1	-63*
CCOc1ccc(N2C(=O)c3ccccc3C2O)cc1 (stereo unspecified)	-96*
CC(C)CC(=O)Nc1ccc2ccccc2c1	-99*
CC(C)C(=O)NC(c1cccc([N+](=O)[O-])c1)c1ccc2cccnc2c1O (stereo unspecified)	91
COc1ccc(C(=O)Nc2cc3c(cc2Cl)OCCCO3)cc1	-148*
COc1ccc(Cc2nnc(N/N=C/c3ccc(O)cc3)[nH]c2=O)cc1OC	82
O=C(NCc1ccco1)c1ccc2c(c1)C(=O)c1ccccc1-2	-77*
SMILES	aSyn 5UTR act
CCOC(=O)C1(C)C=C(Nc2cccc(OC)c2)C(=O)N1c1ccccc1 (stereo unspecified)	-79*
CC(=O)Nc1cccc(/C(C)=N/NC(=O)c2ccc3c(c2)OCO3)c1	-78*
CCN1CCN(Cc2ccc(NC(=O)c3cc(NC(=O)C(=O)c4c[nH]c5ccccc45)cc(OC)c3)cc2C(F)(F)F)CC1	117
Cc1nc(NC(=O)c2ccc(F)cc2)sc1C(=O)Nc1ccc2c(c1)CCC2	-99*
COC(=O)c1ccc(COc2cc(C)ccc2C)o1	-149*
COc1ccc(CSc2nnc(-c3ccncc3)n2C)cc1F	-94*
COc1ccc2oc(=O)c(-c3nc4ccccc4o3)cc2c1	-184*
CS(=O)(=O)c1nc(-c2cccs2)cc(C(F)(F)F)n1	-90*
Cc1cc(OCC(=O)N2CCCCCC2)ccc1[N+](=O)[O-]	-148*
CN(C)CCOc1nc(-c2ccccc2)nc2c1oc1ccccc12	-88*
CN(C)c1ccc(C2=NOC(CN3C(=O)c4ccccc4S3(=O)=O)C2)cc1 (stereo unspecified)	-134*
c1ccn(-c2ccc(N3CCOCC3)cc2)c1	-125*
COc1ccc(NCc2nc3ccccc3n2CCOc2ccc(C)cc2)cc1	-114*
O=C(NCCCCCCOC1=NS(=O)(=O)c2ccccc21)C(=O)Nc1ccccc1	-93*
CC(=O)Nc1sc(N/N=C\c2ccccc2)nc1-c1cccs1	-114*
CC(C)Cc1cc(-c2ccco2)c(C#N)c(N)n1	70
O=C(CCN1C(=O)c2cccc3cccc(c23)C1=O)N1CCOCC1	-102*
Cc1ccc(C(=O)c2sc3nc4c(cc3c2N)CCC4)cc1	-132*
COc1ccc(NC(=O)Cn2nnc(-c3ccccc3NC(=O)c3ccco3)n2)cc1	-117*
Cc1cc(C(=O)CSc2nncn2C)c(C)n1-c1ccccc1	-67*
C=CCN(c1ccc(C(=O)NCCc2ccccc2)cc1)S(C)(=O)=O	-109*
COc1ccc(NC(=O)CN2CCC(C)CC2)c([N+](=O)[O-])c1	-68*
Cc1c(C(=O)OC2CCC(C)CC2)[nH]c2c1C(=O)CCC2 (stereo unspecified)	-79*
O=C(N/N=C/c1ccc2c(c1)OCO2)c1cccs1	-135*
CC1(C)Cc2c(sc(NC(=O)Nc3ccccc3)c2C(N)=O)CO1	-158*
SMILES	aSyn 5UTR act
CCCCN1C(=O)C(=O)N(CC(=O)N2N=C3/C(=C/c4ccco4)CCCC3C2c2ccco2)C1=O (stereo unspecified)	-86*
C/C(=N\Nc1ccc(C)c(Cl)c1)c1ccncc1	-77*
COc1ccc(CNc2nc3ccccc3s2)cc1OC	-141*
COc1cccc(C(=O)Nc2ccc(N3CCN(C(=O)c4cccs4)CC3)cc2)c1	-162*
CCOC(=O)N1CCN(C(=O)CSCC(=O)Nc2nc(-c3ccc(C)cc3)cs2)CC1	-85*
COC(=O)c1ccc(N2CCN(c3ccccc3)CC2)c(N)c1	-134*
O=C(Nc1nc(-c2ccccc2)cs1)c1cccs1	-144*
Clc1ccc(Cl)c(-c2nc(-c3ccncc3)no2)c1	-131*
COc1ccc(C(=O)NCCC2=CCCCC2)cc1OC1CCN(C(C)C)CC1	-74*
CCCC1(C)Nc2ccccc2-c2nc3ccccc3n21 (stereo unspecified)	-96*
O=C(CN1C(=O)S/C(=C\C=C\c2ccccc2)C1=O)N1CCOCC1	-126*
CC1CCCN(C(=O)CSc2nnc(-c3cccs3)o2)C1 (stereo unspecified)	-79*
CC(=O)c1cccc(NC(=S)NC(=O)c2cncc(Br)c2)c1	-109*
O=S(=O)(/N=C(/Nc1ccccn1)c1ccc(Cl)cc1)c1ccc(Cl)cc1	-91*
